# Test results as given in PubChem BioAssay (NCATS).
# Several values for one entry are separate records, joined by “and”; a condition that tells them apart may be missing. Equal values may be shown once. Inconclusive results are not listed. Some compounds were tested as several samples or in several runs, with calls that do not always agree. Activity calls are given as the source filed them. Unless noted, the call rests on the fitted dose curve.
# Legend:
# [1] = Confirmatory qHTS for VERO E6 Cytotoxicity Assay: Counterscreen for SARS-CoV-2 CPE Assay (AID 1508605); further: nearly all actives have a fitted effect of over 60% in size; further: potency means the concentration at half of the fitted maximal effect
# [2] = Confirmatory qHTS for activators (rescue) of SARS-CoV-2 Cytopathic Effect (CPE) (AID 1508606); further: nearly all actives have a fitted effect of over 70% in size; further: potency means the concentration at half of the fitted maximal effect
# [3] = Cytotoxicity counterscreen for inhibitors of SARS-CoV-2 cell entry (AID 1645845); conditions: outcome: dose series up to 57.1 µM unless noted; further: nearly all actives have a fitted effect of over 50% in size; further: potency means the concentration at half of the fitted maximal effect
# In short: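 ATP-content luminescence (ATPLite 1step, 15 min RT) read after 48 h compound exposure of Expi293F cells stably expressing human ACE2; normalized to cells-only wells and media-only wells.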
# [4] = Primary qHTS to identify inhibitors of SARS-CoV-2 cell entry (AID 1645846); conditions: SARS-CoV-2 pseudovirus cell entry assay, luminescence; activity change, negative = inhibition: at 57.1 µM (top of the series) unless noted; further: nearly all actives have a fitted effect of over 45% in size; further: potency means the concentration at half of the fitted maximal effect
# In short: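 Entry measured by luciferase signal 48 h after adding SARS-CoV-2-S pseudotyped MLV particles to HEK293-ACE2 cells preincubated 1 h with compounds. Normalisation: bald particles and spike particles.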
# [5] = Confirmatory qHTS to identify inhibitors of SARS-CoV-2 cell entry (AID 1645844); further: potency means the concentration at half of the fitted maximal effect; nearly all actives have a fitted effect of over 45% in size
# In short: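 Luminescence entry read-out after 48 h: spike-pseudotyped MLV particles (Wuhan-Hu-1, 19-aa C-terminal truncation) added to compound-pretreated (1 h) HEK293-ACE2 cells; Data were normalised to bald PP and spike PP wells.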
# [6] = NCATS anti-infectives library activity on HEK293 viability as a counter-qHTS vs the C. elegans viability qHTS (AID 1745854; active means well fitted curve in the direction sought with a large enough effect; an effect the other way counts as inactive or inconclusive; further: potency means the concentration at half of the fitted maximal effect)
# In short: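 CellTiter-Glo luminescence, read on a CCD imager, scored viability of HEK293 cells after 24 hr compound exposure at 37C. Library tested in several concentrations, 1:5 steps, up to 41.7 uM; digitonin served as control.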
# [7] = NCATS anti-infectives library activity on the primary C. elegans qHTS viability assay (AID 1745855); further: potency means the concentration at half of the fitted maximal effect
# In short: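 Titration-based screen in worms: eggs hatched overnight in M9, L1 larvae fed TOP10 capsules in S medium with compound, incubated 21 °C for 7 days; fluorescent objects gated by size and intensity at days 0, 3 and 7.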
# [8] = VSVG counterscreen qHTS to identify inhibitors of SARS-CoV-2 cell entry (AID 1645847); further: potency means the concentration at half of the fitted maximal effect; nearly all actives have a fitted effect of over 65% in size
# In short: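 Luminescence read after 48 h infection at 37 C with VSV-G-pseudotyped MLV particles, following 1 h compound exposure of Expi293F cells stably expressing human ACE2; scaled between bald particle and VSV-G particle wells.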
# [9] = molecular target: Calcium and integrin-binding protein 1 (Homo sapiens) (UniProt Q99828); experiment: Primary qHTS for Identification of Calcium Integrin Binding Protein 1 (CIB1) Competitor (AID 1508620; active means well fitted curve in the direction sought with a large enough effect; an effect the other way counts as inactive or inconclusive;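 further: GST tagged CIB1 binding a fluorescein labelled alphaIIb integrin peptide tracer; top concentration of the series differs between compounds; on the % scale 0 is the no-effect control and ±100 the full control effect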)
# Sequence of Calcium and integrin-binding protein 1 (Homo sapiens) (Q99828 whole entry, looked up): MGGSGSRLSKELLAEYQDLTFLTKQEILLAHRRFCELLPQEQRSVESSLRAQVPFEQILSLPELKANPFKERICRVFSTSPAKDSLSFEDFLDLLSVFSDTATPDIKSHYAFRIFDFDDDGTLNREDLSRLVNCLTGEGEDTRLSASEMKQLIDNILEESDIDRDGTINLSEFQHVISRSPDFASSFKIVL
# In short: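 CIB1-GST (1 uM final) and compound incubated 15 min at room temperature before adding FITC-alphaIIb peptide tracer (100 nM final). Competition for binding read by fluorescence polarization (ex 480, em 540) after another 15 min at room temperature.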
# [10] = tested on: HIV-1 nucleocapsid protein NCp7 (binding to TG oligonucleotide); experiment: HIV Nucleocapsid (AID 346; call rule not given here;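 further: potency means the concentration at half of the fitted maximal effect; potency is for inhibitors that block NC binding and lower polarization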); conditions: HIV-1 NC / fluorescein-TGTGTGTG probe, fluorescence polarization
# In short: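 10 nM TG4xF probe with 100 nM nucleocapsid protein in high-salt Hepes pH 7.5 (250mM NaCl) containing 1uM ZnCl2 and reducing agents. Compound inhibition of binding was read as fluorescein polarization after 1 hr at room temperature.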
# [11] = molecular target: Lysosomal acid glucosylceramidase (Homo sapiens) (UniProt P04062); experiment: Glucocerebrosidase-p2 (AID 348; in the data active means potency below about 10 µM; further: potency means the concentration at half of the fitted maximal effect); conditions: purified GBA, blue fluorogenic substrate, 40 min
# Sequence of Lysosomal acid glucosylceramidase (Homo sapiens) (P04062 whole entry, looked up): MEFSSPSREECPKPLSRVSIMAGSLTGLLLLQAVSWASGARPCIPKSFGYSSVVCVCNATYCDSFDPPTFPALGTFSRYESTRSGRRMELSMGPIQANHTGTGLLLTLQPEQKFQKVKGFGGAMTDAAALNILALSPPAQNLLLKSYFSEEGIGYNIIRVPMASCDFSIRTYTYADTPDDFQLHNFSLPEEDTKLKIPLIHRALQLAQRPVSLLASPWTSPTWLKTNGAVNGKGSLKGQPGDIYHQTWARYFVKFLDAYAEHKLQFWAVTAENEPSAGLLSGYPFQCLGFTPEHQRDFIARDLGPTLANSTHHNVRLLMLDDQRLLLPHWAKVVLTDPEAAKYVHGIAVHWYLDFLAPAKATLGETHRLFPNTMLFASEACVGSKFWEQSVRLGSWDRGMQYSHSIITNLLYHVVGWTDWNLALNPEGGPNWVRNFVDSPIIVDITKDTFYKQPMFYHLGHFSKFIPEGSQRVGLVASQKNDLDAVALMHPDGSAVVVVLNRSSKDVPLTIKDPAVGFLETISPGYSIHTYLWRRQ
# In short: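 Normal human glucocerebrosidase (0.2 nM) with blue fluorogenic substrate (80 uM final) in citrate/phosphate pH 5.9 with 10mM sodium taurocholate, 0.01% tween-20; 40 min RT, NaOH/glycine stop; fluorescence Ex 365/Em 440; AC50 from a titration from 0.6 nM upwards.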
# [12] = AP1 Signaling Pathway (AID 357; active means well fitted curve in either direction with a large enough effect, not every such curve was filed as active;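 further: ME-180 reporter cells stimulated with EGF at its EC50 level; on the % scale 0 is the no-effect control and ±100 the full control effect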)
# In short: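 Beta-lactamase reporter under AP-1 response element, ME-180 background. Stimulus: EC50 EGF. Compound exposure 5 h, 37 °C. Detection: CCF4, 2.5 h RT, 460/530 nm. Values: AC50 from titration.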
# [13] = molecular target: Cytochrome P450 1A2 (Homo sapiens) (UniProt P05177); experiment: p450-cyp1a2 (AID 410); further: potency means the concentration at half of the fitted maximal effect
# Sequence of Cytochrome P450 1A2 (Homo sapiens) (P05177 whole entry, looked up): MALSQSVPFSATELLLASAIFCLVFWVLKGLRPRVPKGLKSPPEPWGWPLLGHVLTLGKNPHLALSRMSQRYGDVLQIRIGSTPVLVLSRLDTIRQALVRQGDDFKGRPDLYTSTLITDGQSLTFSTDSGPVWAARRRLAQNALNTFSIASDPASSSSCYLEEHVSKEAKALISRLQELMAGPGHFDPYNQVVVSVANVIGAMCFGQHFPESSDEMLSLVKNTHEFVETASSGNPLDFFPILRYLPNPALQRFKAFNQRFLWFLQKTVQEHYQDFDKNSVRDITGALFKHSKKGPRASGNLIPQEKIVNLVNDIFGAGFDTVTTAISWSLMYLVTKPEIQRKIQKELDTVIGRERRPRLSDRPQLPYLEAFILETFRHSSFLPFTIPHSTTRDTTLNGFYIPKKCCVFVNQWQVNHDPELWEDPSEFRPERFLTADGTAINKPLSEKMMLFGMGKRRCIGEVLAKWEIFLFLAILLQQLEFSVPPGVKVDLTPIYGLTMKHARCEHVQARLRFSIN
# In short: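 20nM CYP1A2, 100uM Luciferin-ME (=Km), 100mM KPO4; cpd 10 min RT; +NADPH regen, 60 min RT; stop/detect 20 min; luminescence. Normalized to furafylline 57 uM = full inhibition.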
# [14] = NFAT Signaling Pathway (AID 444; active means well fitted curve in either direction with a large enough effect, not every such curve was filed as active;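 further: carbachol stimulus at about its EC50 of 1 µM final; on the % scale 0 is the no-effect control and ±100 the full control effect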); conditions: Jurkat NFAT-bla M1, carbachol, beta-lactamase ratio, 5 h; at 7.69 µM (top of the series)
# In short: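 Read-out: CCF4 FRET ratio (460 nm/530 nm) after 1 h RT dye loading, used for %activity and AC50 from titration series. Cells: Jurkat NFAT-β-lactamase/M1 line, treated with compound plus 1 uM carbachol for 5 h, 37 °C.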
# [15] = Stat Signaling Pathway (AID 446; active means well fitted curve in either direction with a large enough effect, not every such curve was filed as active;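 further: ME-180 cervical cancer cells given 40 pM IL-6 alongside compound; SIE-controlled beta-lactamase reporter measured as 460/530 nm FRET emission ratio; on the % scale 0 is the no-effect control and ±100 the full control effect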)
# In short: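 Normalization used AC90 stimulation (300 pM IL-6) and AC90 inhibition (125 nM pan-JAK inhibitor at 40 pM IL-6). The underlying signal is SIE-driven beta-lactamase in ME-180 cells after 5 h IL-6 exposure with compound.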
# [16] = molecular target: Mitogen-activated protein kinase 10 (Mus musculus) (UniProt Q61831); experiment: JNK3 AlphaScreen Assay (AID 530; active means well fitted curve in either direction with a large enough effect, not every such curve was filed as active)
# In short: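 Kinase buffer: 20 mM Tris-HCl pH 7.6, 10 mM MgCl2, 1 mM DTT, 0.1 mM Na3VO4, 0.01% Tween-20; ATP 10 uM. Substrate biotin-GST-cJun(1-79), enzyme from activated HepG2 lysates. Detection by Ser73 phospho-antibody AlphaScreen.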
# [17] = molecular target: Cytochrome P450 3A4 (Homo sapiens) (UniProt P08684); experiment: qHTS Assay for Activators of Cytochrome P450 3A4 (AID 885; active means well fitted curve in the direction sought with a large enough effect; an effect the other way counts as inactive or inconclusive; further: nearly all actives have a fitted effect of over 65% in size)
# Sequence of Cytochrome P450 3A4 (Homo sapiens) (P08684 whole entry, looked up): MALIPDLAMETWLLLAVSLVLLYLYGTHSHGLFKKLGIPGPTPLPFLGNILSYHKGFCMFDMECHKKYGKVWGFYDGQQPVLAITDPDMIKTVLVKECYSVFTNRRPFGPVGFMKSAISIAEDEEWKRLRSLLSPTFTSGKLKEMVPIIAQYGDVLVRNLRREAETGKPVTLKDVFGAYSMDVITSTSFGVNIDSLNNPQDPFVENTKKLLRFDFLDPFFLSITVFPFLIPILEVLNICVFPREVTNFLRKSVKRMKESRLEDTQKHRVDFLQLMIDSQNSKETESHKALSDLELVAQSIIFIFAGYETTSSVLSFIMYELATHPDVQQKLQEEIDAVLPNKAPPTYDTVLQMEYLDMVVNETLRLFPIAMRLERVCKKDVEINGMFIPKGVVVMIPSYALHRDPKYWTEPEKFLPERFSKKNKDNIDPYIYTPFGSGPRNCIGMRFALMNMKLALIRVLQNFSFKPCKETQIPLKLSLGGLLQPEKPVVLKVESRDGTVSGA
# In short: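 Human CYP3A4 dealkylates Luciferin-PPXE to luciferin, which luciferase detection converts to light. Substrate was at its KM (25uM), buffer 200mM KPO4, reaction 60 min at RT.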
# [18] = qHTS Assay for Lipid Storage Modulators (AID 1519); conditions: Drosophila S3 cells, BODIPY lipid droplet/cell ratio, laser cytometry, cells loaded with oleic acid; for activity change, negative = inhibition: at 57.5 µM (top of the series)
# In short: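 Cells seeded at 5,000 per well were treated with compounds over a concentration series and loaded with oleic acid (400 uM, as added). Lipid droplet fluorescence (488 nm excitation, 500-530 nm channel) was read by laser-scanning cytometry and normalized to 20 uM Triacsin C.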
# [19] = Counterscreen qHTS for small molecule stabilizers of the endoplasmic reticulum resident proteome: GLuc-NoTag assay (AID 1508627; active means well fitted curve in the direction sought with a large enough effect; an effect the other way counts as inactive or inconclusive;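 further: SH-SY5Y cells given compound then 100 nM thapsigargin to empty ER calcium; 0% = thapsigargin alone and -100% = DMSO vehicle control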)
# In short: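 Counterscreen line: SH-SY5Y-GLuc-NoTag cells, treated with compound 19 hr before a 4 hr, 100 nM thapsigargin calcium depletion. Secreted Gaussia luciferase in the medium was measured by luminescence after coelenterazine was added (0.07x final), with cells unlysed.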
# [20] = Cell Viability qHTS for small molecule stabilizers of the endoplasmic reticulum resident proteome (AID 1508629; active means well fitted curve in the direction sought with a large enough effect; an effect the other way counts as inactive or inconclusive); conditions: cell viability counter-screen, 100 nM thapsigargin for final 4 h
# [21] = molecular target: Glucocorticoid receptor (Homo sapiens) (UniProt P04150); experiment: GR-EFC Redistribution (AID 451); conditions: CHO-K1 GR-EFC translocation, beta-gal luminescence, 2 h; further: potency means the concentration at half of the fitted maximal effect
# Sequence of Glucocorticoid receptor (Homo sapiens) (P04150 whole entry, looked up, the tested form may be a part): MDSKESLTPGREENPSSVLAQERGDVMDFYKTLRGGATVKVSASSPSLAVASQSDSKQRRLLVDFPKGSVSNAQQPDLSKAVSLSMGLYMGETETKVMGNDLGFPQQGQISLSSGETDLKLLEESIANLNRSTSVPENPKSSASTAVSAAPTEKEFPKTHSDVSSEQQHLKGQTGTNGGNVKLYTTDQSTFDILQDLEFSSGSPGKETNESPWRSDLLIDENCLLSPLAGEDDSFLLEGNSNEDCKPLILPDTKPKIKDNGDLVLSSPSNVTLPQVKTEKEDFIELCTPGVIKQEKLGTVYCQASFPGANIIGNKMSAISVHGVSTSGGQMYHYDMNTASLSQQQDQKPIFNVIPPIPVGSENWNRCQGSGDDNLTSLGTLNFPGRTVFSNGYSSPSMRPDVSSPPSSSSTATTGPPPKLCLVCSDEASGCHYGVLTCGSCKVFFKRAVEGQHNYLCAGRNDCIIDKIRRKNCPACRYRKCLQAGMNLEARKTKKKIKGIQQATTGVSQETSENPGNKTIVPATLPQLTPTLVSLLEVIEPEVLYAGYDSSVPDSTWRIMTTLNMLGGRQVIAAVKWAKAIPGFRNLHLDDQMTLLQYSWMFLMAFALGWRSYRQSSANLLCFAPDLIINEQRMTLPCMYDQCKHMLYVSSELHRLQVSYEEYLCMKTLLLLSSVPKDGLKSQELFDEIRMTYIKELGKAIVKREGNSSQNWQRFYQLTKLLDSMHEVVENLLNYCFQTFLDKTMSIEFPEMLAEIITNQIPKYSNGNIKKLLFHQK
# In short: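 Translocation of GR-ED fusion to nuclear EA restores b-gal, read by luminescence after 1 h room-temperature detection. Engineered CHO-K1 biosensor cells, 1,000/well, exposed 2 h at 37 C to titrations up to 46 uM final.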
# [22] = molecular target: 3',5'-cyclic-AMP phosphodiesterase 4B (Homo sapiens) (UniProt Q07343); experiment: qHTS Assay for Inhibitors of PDE-IV (AID 607; active means well fitted activation curve with a large enough effect in the main read-out, with a control signal flat, not every such curve was filed as active; further: % of control where 0% means no effect)
# Sequence of 3',5'-cyclic-AMP phosphodiesterase 4B (Homo sapiens) (Q07343 whole entry, looked up): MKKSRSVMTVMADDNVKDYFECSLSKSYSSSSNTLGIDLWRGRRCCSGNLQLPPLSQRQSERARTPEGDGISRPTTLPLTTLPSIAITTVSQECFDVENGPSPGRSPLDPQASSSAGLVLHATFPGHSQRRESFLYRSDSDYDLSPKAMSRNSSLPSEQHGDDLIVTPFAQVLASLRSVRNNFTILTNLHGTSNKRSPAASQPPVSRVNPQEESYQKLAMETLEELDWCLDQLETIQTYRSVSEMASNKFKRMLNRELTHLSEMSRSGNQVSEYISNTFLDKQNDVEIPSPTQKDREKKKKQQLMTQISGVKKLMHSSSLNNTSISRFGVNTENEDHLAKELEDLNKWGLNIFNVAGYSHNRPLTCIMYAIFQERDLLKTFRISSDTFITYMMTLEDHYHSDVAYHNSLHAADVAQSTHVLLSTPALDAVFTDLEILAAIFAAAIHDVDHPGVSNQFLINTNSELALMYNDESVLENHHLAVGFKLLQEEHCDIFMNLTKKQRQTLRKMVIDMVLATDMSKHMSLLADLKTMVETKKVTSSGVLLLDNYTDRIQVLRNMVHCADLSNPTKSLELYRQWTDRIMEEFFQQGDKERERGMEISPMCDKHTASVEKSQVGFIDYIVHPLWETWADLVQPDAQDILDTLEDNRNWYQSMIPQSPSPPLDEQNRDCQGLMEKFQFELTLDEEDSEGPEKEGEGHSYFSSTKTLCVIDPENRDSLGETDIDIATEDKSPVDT
# In short: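 HEK293 ACTOne cells with CNG channel (1000/well), endogenous PDE4; membrane potential dye, compounds up to 22.9 uM final. Fluorescence Ex 535/Em 590; RO 20-1724 (100 uM final) as reference.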
# [23] = Confirmatory qHTS for small molecule stabilizers of the endoplasmic reticulum resident proteome: Secreted ER Calcium Modulated Protein (SERCaMP) assay (AID 1508628; active means well fitted curve in the direction sought with a large enough effect; an effect the other way counts as inactive or inconclusive; further: potency means the concentration at half of the fitted maximal effect; nearly all actives have a fitted effect of over 40% in size)
# In short: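 GLuc-SERCaMP-expressing SH-SY5Y cells, pretreated 16 h with compound, are challenged with thapsigargin to empty ER calcium stores; after 4 h, coelenterazine is added directly to the medium and luminescence is imaged.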
# [24] = measured here: cell count channel max response
# [25] = measured here: lipid channel max response
compound,measurement,setting,value
CNCc1ccc(-c2cc(-c3nc(-c4ccc(S(=O)(=O)C(C)C)cc4)cnc3N)on2)cc1,Potency,[1],11.2 µM (active)
same,Potency,[2],1.78 µM (active)
same,Potency,[3],inactive
same,"activity change, negative = inhibition",[4],-25.7%
C[C@@H]1O[C@@H](O[C@@H]2[C@@H](O)[C@H](O[C@@H]3[C@@H](O)[C@@H](O)[C@H](O[C@H]4[C@H](OC(=O)[C@]56CCC(C)(C)C[C@H]5C5=CCC7[C@@]8(C)C[C@H](O)[C@H](O[C@@H]9O[C@@H](C)[C@H](O)[C@@H](O)[C@H]9O)[C@@](C)(CO)C8CC[C@@]7(C)[C@]5(C)C[C@H]6O)O[C@H](C)[C@H](O)[C@@H]4O)O[C@H]3C)OC[C@H]2O)[C@H](O)[C@H](O)[C@H]1O (stereo partly specified),Potency,[1],1.91 µM (active)
same,Potency,[2],0.602 µM (active)
Cc1cc(C)c(CNC(=O)c2cc(-c3ccc(N4CCN(C)CC4)nc3)cc3c2c(C)cn3C(C)C)c(=O)[nH]1,Potency,[1],inactive
same,Potency,[2],10 µM (active)
same,Potency,[5],27.1 µM (active)
same,Potency,[3],inactive
same,"activity change, negative = inhibition",[4],-89.9%
O=C(NCc1ccccc1)[C@H](Cc1ccccc1)NC(=O)[C@H]1O[C@@H]1C(=O)NCCc1ccc(O)cc1,Potency,[1],inactive
same,Potency,[2],0.141 µM (active)
same,Potency,[5],1.36 µM (active)
same,Potency,[3],inactive
CCCCNc1ncc2c(-c3ccc(CN4CCN(C)CC4)cc3)cn(C3CCC(O)CC3)c2n1 (stereo unspecified),Potency,[1],3.16 µM (active)
same,Potency,[2],inactive
same,Potency,[3],inactive and 25.1 µM (active)
same,Potency,[4],14.1 µM (active)
COC(=O)[C@]1(C)CC[C@]2(C)CC[C@]3(C)C4=CC=C5C(=CC(=O)C(O)=C5C)[C@]4(C)CC[C@@]3(C)[C@@H]2C1,Potency,[6],1.12 µM (active)
same,Potency,[7],9.16 µM (active)
Cn1c(NC[C@@H](N)Cc2ccccc2)nc(-c2ccncc2)c(-c2ccc3ccccc3c2)c1=O,Potency,[3],inactive
OC1CCC(Oc2cccc3cnc(Nc4ccc5nc[nH]c5c4)nc23)CC1 (stereo unspecified),Potency,[8],0.341 µM (active)
N#Cc1ccc(NC(=O)Nc2nnc(-c3ccncc3)s2)cc1C(F)(F)F,outcome,[9],inactive
S=P(c1ccccc1)(c1ccccc1)c1c[n+](Cc2ccccc2)c2ccccn12,outcome,[9],inactive
c1ccc(N2CCCC3(CCNCC3)C2)nc1,Potency,[10],> 20 µM (inactive)
same,Potency,[11],> 11.4 µM (inactive)
same,outcome,[12],inactive
same,Potency,[13],25.1 µM (active)
same,"activity change, negative = inhibition",[14],-27% (inactive)
same,outcome,[15],inactive
same,outcome,[16],inactive
same,Potency,[17],inactive
same,"activity change, negative = inhibition",[18],3.94% (inactive)
same,max response,[18]; [24],2.21%
same,max response,[18]; [25],8.95%
same,outcome,[19],inactive
same,max response,[20],-3.57% (inactive)
c1ccc(N2CC[C@@]3(CCCNC3)C2)cc1,Potency,[11],> 11.4 µM (inactive)
same,outcome,[12],inactive
same,outcome,[15],inactive
same,Potency,[21],> 46 µM (inactive)
same,outcome,[16],inactive
same,Potency,[22],inactive
same,Potency,[17],inactive
same,"activity change, negative = inhibition",[18],5.37% (inactive)
same,max response,[18]; [24],5.01%
same,max response,[18]; [25],10.7%
same,outcome,[19],inactive
same,Potency,[23],44.7 µM (active)
same,max response,[20],3.77% (inactive)
